High-throughput results from PubChem BioAssay.
A selection: hits, their analogues and other compounds. The true share with any hit is near 5.1%.
MPTP inh: inhibitors of mitochondrial permeability transition pore; isolated mouse mitochondria, Ca2+ swelling absorbance, 30 min; inhibition, % at 10 µM; hit rate 1.4% among 360,000;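 active = inhibition of 50% or more, scaled per plate between neutral and stimulator controls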
CRFR2-BP antag: blocks CRF-induced signaling of the CRF-BP/CRF-R2 complex; inhibition, % at 11.8 µM; HEK293 CRF-R2/CRF-BP, CRF-induced calcium fluorescence; hit rate 0.59% among 350,000;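 active = inhibition of the ligand-induced calcium signal above about 50% at the single tested concentration, limit read from the data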
ANO1 block: inhibitors of mouse TMEM16A calcium-activated chloride channel. hit rate 1.2% among 310,000. normalized B-score (activity score, 25-100; higher = stronger inhibition) at 10 µM. Q8BHY3. HEK293 TMEM16A/YFP iodide influx fluorescence, ionomycin;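 active = ratio plate-corrected score three or more library SD toward inhibition, starting fluorescence score within five deviations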;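 note: score derived from kinetic fluorescence span divided by baseline fluorescence per well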
ANO1 activ: activates or potentiates the mouse TMEM16A chloride channel; HEK293 TMEM16A/YFP-H148Q/I152L, iodide quench fluorescence; hits give low values; B-score at 10 µM; hit rate 0.3% among 340,000; Q8BHY3;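 active = fluorescence-ratio B-score plate-corrected deviation score at least 3 library SD below zero, with starting fluorescence score within 5 deviations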;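 note: channel opened by trigger with iodide after compound preincubation; score built on the fluorescence ratio of max minus min over baseline; more negative score means more quench and so TMEM16A activation or potentiation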
NR3A LBD binder: modulates the human NR3A ligand-binding domain; AID 1259313; Tm shift relative to glycine control, % at 25 µM; hit rate 2.5% among 340,000; NR3A LBD differential scanning fluorimetry, Tm shift; 0% = protein alone, 100% = glycine-bound protein;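 active = melting temperature shift of at least 10% of the positive control shift, at one fixed dose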
CRFBP-R2 agonist: CRF-BP/CRF-R2 complex agonism; HEK293 CRF-R2/CRF-BP, calcium dye fluorescence (FLIPR); percent of saturating CRF peptide response; hit rate 0.46% among 350,000; activation, % at 13.2 µM;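 active = activation of at least 50%, plus an integration ratio under a set limit after plate pattern correction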
TMEM16A reconf: TMEM16A (mouse) chloride channel inhibition, re-confirmation. hit rate 39% among 2,300. HEK293 TMEM16A/YFP-H148Q, iodide quench fluorescence; ionomycin added to raise cell calcium. AID 652189. inhibition, % at 10 µM. shares compounds with ANO1 block;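 active = mean duplicate percent inhibition, scaled so buffer wells are 0 and the reference blocker 100, over three buffer SD above buffer mean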
TMEM16A Ca cntr: counter-screen for TMEM16A inhibitors: effect on calcium mobilization. TMEM16A/YFP HEK293, Fluo4 calcium mobilization. shares compounds with ANO1 block. hit rate 2% among 2,300. calcium response (% of ionomycin), % at 10 µM;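 active = duplicate-averaged calcium signal over 20% of the ionomycin maximum, relative to buffer baseline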;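 note: each well's signal is peak minus trough fluorescence divided by its pre-addition baseline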
Parental YFP cnt: acts in parental YFP-HEK293 cells lacking TMEM16A, counter-screen | shares compounds with ANO1 block | iodide YFP quench, ionomycin | YFP ratio F(max-min)/F0 at 10 µM | 2,300 tested, under 10 active;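 active = yellow fluorescent protein signal ratio exceeding the buffer control mean by over 5 SD of those controls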;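 note: ratio is mean of duplicate wells from kinetic YFP trace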
ClC-1 inh: rat ClC-1 inhibition, TMEM16A specificity screen. shares compounds with ANO1 block. CHO ClC-1-YFP, iodide influx fluorescence quench; iodide control reads 0, buffer control 100. ratio percent, % at 10 µM. 2,300 tested, under 10 active. AID 652236;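 active = duplicate-mean ratio percent above the mean of iodide-only control wells, which defines zero, plus 5 of their SD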;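 note: higher percent means stronger block of ClC-1 iodide influx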
Hits are given with their value; – = inactive; · = not tested or not shown.

SMILES	MPTP inh	CRFR2-BP antag	ANO1 block	ANO1 activ	NR3A LBD binder	CRFBP-R2 agonist	TMEM16A reconf	TMEM16A Ca cntr	Parental YFP cnt	ClC-1 inh
CCN(Cc1ccncc1)Cc1cn(C)nc1-c1ccc(Oc2ccccc2)cc1	–	–	100	–	–	–	–	–	–	–
COc1cccc(C(=O)/C(C#N)=N/Nc2cccc(-c3ccnc(C)n3)c2)c1	–	–	100	–	–	–	–	–	–	–
CCOCC(=O)Nc1ccc(S(=O)(=O)N2CCC(c3nc4ccccc4[nH]3)CC2)cc1	–	–	–	–	–	–	·	·	·	·
O=C(c1cc(-c2ccccc2)nc2ccccc12)N1N=C(C(F)F)CC1(O)C(F)F (configuration not stated)	–	–	100	–	–	–	–	–	–	–
CCOCCCN(C)C1CCN(C(=O)c2oc3ccccc3c2NC(=O)c2ccc(F)cc2)CC1	–	–	–	–	–	–	·	·	·	·
Cc1c(N2C(=O)/C(=C\c3ccccc3O)SC2=S)c(=O)n(-c2ccccc2)n1C	–	–	–	–	–	–	·	·	·	·
O=C1C=CC(=O)N1Cc1ccccn1	–	–	·	–	–	–	·	·	·	·
Cc1ccc(S(=O)(=O)c2c(C)nn(C(C)(C)C)c2OC(=O)C(C)(C)C)cc1	–	–	100	–	–	–	–	–	–	–
CC(=O)Oc1c(S(=O)(=O)c2ccc(C)cc2)c(C)nn1C(C)(C)C	–	–	–	–	–	–	·	·	·	·
C/C(N)=C(/C#N)C(=O)COC(=O)C1CCC(C(C)(C)C)CC1 (configuration not stated)	–	–	25	–	–	–	28.0%	–	–	–
CCOCC(=O)Nc1cc(C(F)(F)F)ccc1Oc1cccc(Br)c1	–	–	25	–	–	–	17.5%	–	–	–
CC1(C)CC2CC(C)(CN2S(=O)(=O)c2ccc(N)cc2)C1 (configuration not stated)	–	–	25	–	–	–	–	–	–	–
CCCC/C(C)=N\NC(=O)CNS(=O)(=O)c1ccc([N+](=O)[O-])cc1	–	–	25	–	–	–	–	–	–	–
Cc1sc2nc(CSc3ccccc3)nc(N3CCC(C(N)=O)CC3)c2c1C	–	–	–	–	–	–	·	·	·	·
Cc1cc(C)c(C#N)c(N2CCN(CCOc3ccc(Cl)cc3)CC2)n1	–	–	25	–	–	–	–	–	–	–
O=C(Nc1cc(C(F)(F)F)ccc1Cl)C(Sc1ccccn1)c1ccccc1 (configuration not stated)	–	–	25	–	–	–	–	–	–	–
NS(=O)(=O)c1ccc(CNC(=S)Nc2ccc(F)c(Cl)c2)cc1	–	–	–	–	–	–	·	·	·	·
O=C(COc1ccccc1Br)c1ccc(O)cc1O	–	–	100	–	21.5	–	–	–	–	–
Cc1ccc(C(=O)N2[C@@H]3CN(C)C(=O)[C@@]2(C)[C@H]2C(=O)N(C)C(=O)[C@@H]32)cc1	–	–	·	–	–	–	·	·	·	·
CCOC(=O)Cn1c(CN(C)Cc2ccccc2)nc2c1c(=O)n(C)c(=O)n2C	–	–	100	–	–	–	–	–	–	–
COc1cc(C(=O)N2CCN(c3ncnc4sc(C)c(C)c34)CC2)cc(OC)c1OC	–	–	25	–	–	–	–	–	–	–
CCOC(=O)c1ccc(NC(=O)CCc2ccc(CC)o2)cc1	–	–	100	–	–	–	–	–	–	–
O=C(CN1CCC(c2nc3ccccc3[nH]2)CC1)Nc1ccc2c(c1)OCO2	–	–	100	–	–	–	–	–	–	–
CC(C)Sc1nc(N2CCOCC2)c2c(c1C#N)CC(C)(C)SC2	–	–	–	–	–	–	·	·	·	·
CCN(CC)CCCNC(=O)c1cn(CC)c2ccc(S(=O)(=O)N(C)C3CCCCC3)cc2c1=O	–	–	–	–	–	–	·	·	·	·
SMILES	MPTP inh	CRFR2-BP antag	ANO1 block	ANO1 activ	NR3A LBD binder	CRFBP-R2 agonist	TMEM16A reconf	TMEM16A Ca cntr	Parental YFP cnt	ClC-1 inh
COc1ccc(N2CCN(C(=O)CN3C(=O)NC4(CCCCC4C)C3=O)CC2)cc1 (configuration not stated)	–	–	·	–	–	–	·	·	·	·
CCCCCOc1ccc(CSCCNC(=S)Nc2ccccc2)cc1	–	–	–	–	–	–	·	·	·	·
CCc1nnc2sc(-c3ccc(NC(=O)CSc4ccc(Cl)cc4)cc3)nn12	–	–	–	–	–	–	–	–	–	–
Cc1ccc(C2C=C(c3ccccc3)Nc3ncnn32)cc1 (configuration not stated)	–	–	–	–	–	–	·	·	·	·
O=C(CNC(=O)c1ccccc1Br)Nc1cccc(S(=O)(=O)Nc2ccccc2Cl)c1	–	–	·	–	–	–	·	·	·	·
CC(C)N(C)Cc1cn(C)nc1-c1ccc(Oc2ccccc2)cc1	–	–	–	–	–	–	·	·	·	·
CCOc1cc(/C=C2/SC(=S)N(Cc3ccccc3)C2=O)ccc1O	–	–	–	–	–	–	·	·	·	·
O=C(CN(CCO)Cc1ccccc1)N1CCN(S(=O)(=O)c2ccccc2)CC1	–	–	·	·	·	–	·	·	·	·
COc1ccc(OCC(O)CNC(=O)Nc2ccc(C(C)(C)C)cc2)cc1 (configuration not stated)	–	–	–	–	–	–	·	·	·	·
CCOc1ccc(-c2c(=O)n(OCc3ccccn3)c3ccccc3[n+]2[O-])cc1	–	–	25	–	–	–	–	–	–	–
C[C@@H]1CN([C@@H](C)CO)C(=O)CCCn2nncc2CO[C@H]1CN(C)C	–	–	·	·	·	–	·	·	·	·
CN(CC1CCN(CCc2cccc(C(F)(F)F)c2)CC1)C(=O)c1ccc(F)cc1	–	–	–	–	–	–	·	·	·	·
CCCOc1ccc(-c2c(C(=O)N/N=C(\C)COc3ccccc3)nnn2-c2nonc2N)cc1	–	–	–	–	–	–	·	·	·	·
O=C(C1CCN(S(=O)(=O)c2cnc[nH]2)CC1)N1CCN(c2ncccn2)CC1	–	–	100	–	–	–	–	–	–	–
CCOc1ccccc1NC(=O)COC(=O)c1cc[n+]([O-])cc1	–	–	–	–	–	–	·	·	·	·
COc1cccc(OC)c1-c1nn2c(-c3ccccc3Cl)nnc2s1	–	–	–	–	–	–	–	–	–	–
COCCn1c(-c2ccc(Br)cc2)csc1=Nc1cccnc1	–	–	25	–	–	–	34%	–	–	–
N#Cc1c(-c2cccc(Br)c2)cc(-c2cccnc2)nc1N	–	–	25	–	–	–	25.0%	–	–	–
